Htt clearance: compounds clearing mutant huntingtin protein. HeLa Exon1htt(103Q)mCFP, aggregate imaging; zero = plate's median compound well. inhibition, % at 1.5 µM. 0.42% of 47,000 active;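 active = inhibition of aggregate fluorescence above about 70%, also judged a hit by eye on the cell image, limit read from the data, passing the limit was not always enough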;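 also: cells exposed to compound for three days before fixation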
Autofluor 339: intrinsic fluorescence of library compounds, ex339/em460 – biochemical, MLSMR library, data from DPM-DC assay, artefact control, profiling panel | AID 709 | 5.5% of 65,000 active | compound autofluorescence, ex339/em460 nm, NADH buffer; hits give high values; 1 = no-compound wells, NADH background | fluorescence fold increase at 10 µM;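 active = at 10 µM, mean starting fluorescence two-fold or more over control wells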;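 also: signal is the first read of a kinetic run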
M1 antagonist: antagonists of rat M1 muscarinic receptor | B-score at 10 µM | 3.4% of 64,000 active | CHO-M1 cells, Fluo-4 calcium, ACh EC80 antagonist mode; hits give low values;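 active = calcium fluorescence response, raw or row-and-column corrected B-score, differing from the plate sample mean either way at a set confidence level, mostly lower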
Target sequence (P08482 whole entry, looked up): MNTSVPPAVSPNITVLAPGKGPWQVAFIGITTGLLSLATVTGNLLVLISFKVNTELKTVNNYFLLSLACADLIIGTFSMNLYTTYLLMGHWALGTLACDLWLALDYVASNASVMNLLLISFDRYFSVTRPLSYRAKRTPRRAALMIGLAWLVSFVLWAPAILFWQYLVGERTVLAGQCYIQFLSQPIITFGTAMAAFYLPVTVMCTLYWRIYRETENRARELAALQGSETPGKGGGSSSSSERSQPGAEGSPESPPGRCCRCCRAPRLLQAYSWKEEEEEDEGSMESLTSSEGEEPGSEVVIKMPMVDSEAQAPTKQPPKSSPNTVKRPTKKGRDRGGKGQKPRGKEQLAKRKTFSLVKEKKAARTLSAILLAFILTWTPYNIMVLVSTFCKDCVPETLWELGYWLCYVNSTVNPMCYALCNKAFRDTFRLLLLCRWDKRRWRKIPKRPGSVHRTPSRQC
M1 ag: agonists of M1 muscarinic receptor | CHO-M1 cells, Fluo-4 calcium fluorescence, agonist mode; hits give high values | B-score at 10 µM | 3% of 64,000 active | AID 626;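 active = fluorescence rise, raw or as B-score row- and column-corrected plate score, outside the 99.7% band of its plate's samples, either direction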
NADH coupling: blocks coupling enzymes of NAD/NADH assays | IC50, µM (doses to about 10 µM), without a hit: at the top dose inhibition | 0.02% of 65,000 active | AID 774 | coupled PK/LDH NADH assays, four targets;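 active = single-dose screening hits from any of four coupled enzyme assays that gave an IC50 when retested across doses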;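 also: the DPM-DC format reads NADH fluorescence rather than 340 nm absorbance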
Abs 340nm: compound absorbs light at 340 nm. compound absorbance at 340 nm, fold over control. fold change at 10 µM. 65,000 tested, under 10 active. AID 708;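 active = at 10 µM dose, initial 340 nm absorbance at least 2 fold that of control wells; inactive = change under 2 fold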;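 also: initial absorbance extrapolated from kinetic A340 decline of NADH oxidation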
M1 antag conf: confirmation of rat M1 muscarinic receptor antagonists. shares compounds with M1 antagonist. CHO-M1 cells, Fluo-4 calcium, ACh EC80 antagonism; hits give low values. calcium response (max-min fluorescence) at 10 µM. 43% of 1,700 active. AID 677;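 active = calcium response below the same-plate mean of wells given acetylcholine alone at its 80%-effect dose, minus 3 SD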;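 also: raw fluorescence intensity difference in arbitrary instrument units and not normalized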
mGluR4 antag: selectivity test for M1 antagonists: human mGluR4 receptor | CHO-mGluR4 calcium flux, Fluo-4 fluorescence, glutamate EC80; hits give low values | 0.9% of 1,700 active | shares compounds with M1 antagonist | fluorescence response (max-min) at 10 µM;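 active = fluorescence response below the plate's average for near-maximal glutamate wells, less 3 SD of those wells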;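 also: raw unnormalized fluorescence span taken in the window right after glutamate addition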
Active calls of the source: *. A selection: hits, their analogues and other compounds. The true share with any hit is near 9.3%.

What do the screens show for `O=C(c1cc2ccccc2oc1=O)N(Cc1ccco1)CC1CCCO1` (configuration not stated)?
Htt clearance: 27; Autofluor 339: 1.1; M1 antagonist: 0.26; M1 ag: -0.59; NADH coupling: 7%; Abs 340nm: 1

Results for O=C(Nc1ccc(Cl)cc1)N1CCN(c2ccc3nnc(-c4ccc(F)cc4)n3n2)CC1 ?
Autofluor 339: 1.2; M1 antagonist: -4.4*; M1 ag: 0.73; NADH coupling: 1%; Abs 340nm: 1; M1 antag conf: 386*; mGluR4 antag: 258

What do the screens show for `COc1cc(OC)cc(-c2cc3nc(C)c(CCC(=O)O)c(C)n3n2)c1`?
Htt clearance: -77; Autofluor 339: 1.6; M1 antagonist: -0.093; M1 ag: -0.07; NADH coupling: 2%; Abs 340nm: 1

How did CCc1ccc(OCc2nnc(SCCN3CCOCC3)n2CC)cc1 do in these assays?
Autofluor 339: 1.1; M1 antagonist: -3.2*; M1 ag: -0.081; NADH coupling: 0%; Abs 340nm: 1; M1 antag conf: 313*; mGluR4 antag: 240

What do the screens show for `CCOC(=O)Nc1ccc2c(c1)N(C(=O)CN1CCN(C)CC1)c1ccccc1S2`?
Htt clearance: 8; Autofluor 339: 1; M1 antagonist: -13*; M1 ag: -0.7; NADH coupling: 7%; Abs 340nm: 0.99; M1 antag conf: 46*; mGluR4 antag: 226

What do the screens show for `Cc1ccc(C2NC(=O)c3c(sc4c3CCN(C)C4)N2)o1` (configuration not stated)?
Htt clearance: 56; Autofluor 339: 1.6; M1 antagonist: -0.078; M1 ag: 0.063; NADH coupling: 9%; Abs 340nm: 1.1

Results for CCN=C1SC(C(N)=O)CC(=O)N1CC (configuration not stated) ?
Htt clearance: -10; Autofluor 339: 1; M1 antagonist: -15*; M1 ag: -0.13; NADH coupling: 8%; Abs 340nm: 0.96; M1 antag conf: 651; mGluR4 antag: 207

What do the screens show for `C=CCn1c(SCC(=O)c2cc(C)n(C(C)COC)c2C)nc2sc(C)c(C)c2c1=O` (configuration not stated)?
Htt clearance: 11; Autofluor 339: 1; M1 antagonist: -0.041; M1 ag: 0.038; NADH coupling: 4%; Abs 340nm: 1

Results for O=C(N/N=C/c1ccccn1)c1ccco1 ?
Htt clearance: -12

Results for CC(C)OC(=O)CSc1nnc(-c2cccnc2)n1N ?
Htt clearance: -26; Autofluor 339: 1; M1 antagonist: 0.75; M1 ag: -0.058; NADH coupling: 5%; Abs 340nm: 1

What do the screens show for `CCN1CCN(C(=O)C2CCN(Cc3nc(-c4ccc(Cl)cc4)oc3C)CC2)CC1`?
Autofluor 339: 1.1; M1 antagonist: 1.1; M1 ag: 0.69; NADH coupling: 3%; Abs 340nm: 1

How did Cc1nc(NC2=NCN(C3CCCCC3C)CN2)nc2ccccc12 (configuration not stated) do in these assays?
Htt clearance: 59; Autofluor 339: 1.2; M1 antagonist: -4.9*; M1 ag: -1.3; NADH coupling: 8%; Abs 340nm: 1; M1 antag conf: 258*; mGluR4 antag: 186

What do the screens show for `CN1C(=O)N(C)C2C1NC(=O)N2C` (configuration not stated)?
Autofluor 339: 1.1; M1 antagonist: -9.2*; M1 ag: -0.57; NADH coupling: 12%; Abs 340nm: 0.98; M1 antag conf: 521; mGluR4 antag: 214

How did CSc1nc(N)c(C#N)c(-c2ccc(Cl)cc2)c1C#N do in these assays?
Htt clearance: -38; Autofluor 339: 1.2; M1 antagonist: -0.37; M1 ag: 0.29; NADH coupling: 4%; Abs 340nm: 1

How did COC(=O)[C@H](C)NC(=O)NCc1ccco1 do in these assays?
Htt clearance: -8; Autofluor 339: 1.2; M1 antagonist: -4.3*; M1 ag: -0.23; NADH coupling: 4%; Abs 340nm: 1; M1 antag conf: 680; mGluR4 antag: 260

How did O=C(O)c1ccc2c(c1)C(=O)N(c1cc(C(=O)O)ccc1Br)C2=O do in these assays?
Autofluor 339: 1.1; NADH coupling: 6%; Abs 340nm: 1

How did O=C(CN1CCCC1)N1c2ccccc2Sc2ccccc21 do in these assays?
Htt clearance: -22; Autofluor 339: 1.1; M1 antagonist: -19*; M1 ag: 0.12; NADH coupling: 3%; Abs 340nm: 1; M1 antag conf: 666; mGluR4 antag: 218

How did CCn1c(C(C)NC(=O)c2cccs2)nc2ccccc21 (configuration not stated) do in these assays?
Autofluor 339: 1.1; M1 antagonist: 0.34; M1 ag: 0.0034; NADH coupling: 4%; Abs 340nm: 1

Results for O=P(O)(CN1CCCCC1)C1CCCCC1O (configuration not stated) ?
Autofluor 339: 0.65; M1 antagonist: -0.21; M1 ag: 0.24; NADH coupling: 10%; Abs 340nm: 1

What do the screens show for `O=C(Nc1ccc(Cl)cc1)N1CCSCC1`?
Autofluor 339: 1; M1 antagonist: -2.3*; M1 ag: -0.029; NADH coupling: 2%; Abs 340nm: 0.98; M1 antag conf: 554; mGluR4 antag: 213

What do the screens show for `COc1ccc(N(CC(=O)NN=C2CCCCCCC2)S(=O)(=O)c2ccccc2)cc1`?
Htt clearance: -58

Results for O=C(NCc1ccc2c(c1)OCO2)C1CC(=O)N(C2CCCC2)C1 (configuration not stated) ?
Htt clearance: -8; Autofluor 339: 1.1; M1 antagonist: -2.9*; M1 ag: -0.56; NADH coupling: 1%; Abs 340nm: 1.3; M1 antag conf: 515; mGluR4 antag: 222

What do the screens show for `CCN1CCN(c2ncnc3sc(C(=O)Nc4ccccc4F)c(C)c23)CC1`?
Htt clearance: -22; Autofluor 339: 1.1; M1 antagonist: -0.84; M1 ag: 0.83; NADH coupling: 4%; Abs 340nm: 1.1

Results for CCN(CC)CCn1c(OC)cc(=O)[nH]c1=O ?
Autofluor 339: 1.1; M1 antagonist: -2.4*; M1 ag: -0.051; NADH coupling: 0%; Abs 340nm: 1; M1 antag conf: 670; mGluR4 antag: 208
